Positions count from the first letter of the chain named.
Assays:
Assay in all cases: PBM; 200 nM protein, PBS
Details in all cases: dsDNA, one strand shown
HESX1 [1] = target: HESX1 (Homo sapiens, UniProt Q9UBX0 95-180, R165K)
HESX1 [2] = target: HESX1 (Homo sapiens, UniProt Q9UBX0 95-180)
PROP1 [3] = target: PROP1 (Homo sapiens, UniProt O75360 56-141)
HESX1 [4] = target: HESX1 (Homo sapiens, UniProt Q9UBX0 95-180, R109Q)
PROP1 [5] = target: PROP1 (Homo sapiens, UniProt O75360 56-141, R99H)
HESX1 [6] = target: HESX1 (Homo sapiens, UniProt Q9UBX0 95-180, P111T)
Sequence of HESX1 (Homo sapiens, UniProt Q9UBX0 95-180, P111T) (Q9UBX0 95-180 P111T): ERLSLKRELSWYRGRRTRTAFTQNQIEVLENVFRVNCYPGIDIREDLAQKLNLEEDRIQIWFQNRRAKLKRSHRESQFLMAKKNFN

PROP1 [7] = target: PROP1 (Homo sapiens, UniProt O75360 56-141, F88S)
Sequence of PROP1 (Homo sapiens, UniProt O75360 56-141, F88S) (O75360 56-141 F88S): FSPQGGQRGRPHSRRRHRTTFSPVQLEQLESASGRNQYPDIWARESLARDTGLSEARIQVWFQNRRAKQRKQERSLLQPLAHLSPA

HESX1 [8] = target: HESX1 (Homo sapiens, UniProt Q9UBX0 95-180, F115L)
Sequence of HESX1 (Homo sapiens, UniProt Q9UBX0 95-180, F115L) (Q9UBX0 95-180 F115L): as the sequence (Q9UBX0 95-180 P111T) above, with T17P, F21L counted along it

NKX2-6 [9] = target: T1, NKX2-6 (Homo sapiens, UniProt A6NCS4 118-204)
T1 sequence: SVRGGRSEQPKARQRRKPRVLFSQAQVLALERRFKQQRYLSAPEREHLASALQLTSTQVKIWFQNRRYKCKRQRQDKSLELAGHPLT

PITX2 = PITX2 (Homo sapiens, UniProt Q99697 72-157)
NKX2-6 [10] = target: T2, NKX2-6 (Homo sapiens, UniProt A6NCS4 118-204, F151L)
T2 sequence: T1 sequence with F34L

VAX1 [11] = target: VAX1 (Homo sapiens, UniProt Q5SQQ9 86-172)
Sequence of VAX1 (Homo sapiens, UniProt Q5SQQ9 86-172) (Q5SQQ9 86-172): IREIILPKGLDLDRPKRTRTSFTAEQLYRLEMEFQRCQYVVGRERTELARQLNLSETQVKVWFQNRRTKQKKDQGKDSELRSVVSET

VAX1 [12] = target: VAX1 (Homo sapiens, UniProt Q5SQQ9 86-172, T142I)
Sequence of VAX1 (Homo sapiens, UniProt Q5SQQ9 86-172, T142I) (Q5SQQ9 86-172 T142I): as the sequence (Q5SQQ9 86-172) above, with T57I counted along it

VAX1 [13] = target: VAX1 (Homo sapiens, UniProt Q5SQQ9 86-172, K157R)
Sequence of VAX1 (Homo sapiens, UniProt Q5SQQ9 86-172, K157R) (Q5SQQ9 86-172 K157R): as the sequence (Q5SQQ9 86-172) above, with K72R counted along it

MSX2 [14] = target: MSX2 (Homo sapiens, UniProt P35548 130-214, R199I)
Sequence of MSX2 (Homo sapiens, UniProt P35548 130-214, R199I) (P35548 130-214 R199I): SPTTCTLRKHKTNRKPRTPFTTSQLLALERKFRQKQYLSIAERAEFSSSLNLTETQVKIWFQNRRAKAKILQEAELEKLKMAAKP

ALX1 [15] = target: ALX1 (Homo sapiens, UniProt Q15699 118-204, L144V)
Sequence of ALX1 (Homo sapiens, UniProt Q15699 118-204, L144V) (Q15699 118-204 L144V): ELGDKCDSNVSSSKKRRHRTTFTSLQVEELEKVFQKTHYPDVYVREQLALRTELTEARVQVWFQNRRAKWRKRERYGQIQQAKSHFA

ALX1 [16] = target: ALX1 (Homo sapiens, UniProt Q15699 118-204, L144R)
Sequence of ALX1 (Homo sapiens, UniProt Q15699 118-204, L144R) (Q15699 118-204 L144R): as the sequence (Q15699 118-204 L144V) above, with V27R counted along it

MSX2 [17] = target: MSX2 (Homo sapiens, UniProt P35548 130-214)
Sequence of MSX2 (Homo sapiens, UniProt P35548 130-214) (P35548 130-214): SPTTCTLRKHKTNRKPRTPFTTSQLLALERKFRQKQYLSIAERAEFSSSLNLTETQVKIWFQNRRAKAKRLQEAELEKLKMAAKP

MSX2 [18] = target: MSX2 (Homo sapiens, UniProt P35548 130-214, F161Y)
Sequence of MSX2 (Homo sapiens, UniProt P35548 130-214, F161Y) (P35548 130-214 F161Y): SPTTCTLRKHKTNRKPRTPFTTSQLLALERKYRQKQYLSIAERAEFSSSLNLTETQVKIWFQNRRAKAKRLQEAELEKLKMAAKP

ALX1 [19] = target: ALX1 (Homo sapiens, UniProt Q15699 118-204)
Sequence of ALX1 (Homo sapiens, UniProt Q15699 118-204) (Q15699 118-204): as the sequence (Q15699 118-204 L144V) above, with V27L counted along it

Sequence of HESX1 (Homo sapiens, UniProt Q9UBX0 95-180, R109Q) (Q9UBX0 95-180 R109Q): as the sequence (Q9UBX0 95-180 P111T) above, with R15Q, T17P counted along it
Sequence of PROP1 (Homo sapiens, UniProt O75360 56-141, R99H) (O75360 56-141 R99H): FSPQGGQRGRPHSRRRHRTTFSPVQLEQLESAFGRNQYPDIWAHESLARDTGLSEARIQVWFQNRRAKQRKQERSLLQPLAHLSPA
Sequence of HESX1 (Homo sapiens, UniProt Q9UBX0 95-180, R165K) (Q9UBX0 95-180 R165K): as the sequence (Q9UBX0 95-180 P111T) above, with T17P, R71K counted along it
Sequence of HESX1 (Homo sapiens, UniProt Q9UBX0 95-180) (Q9UBX0 95-180): as the sequence (Q9UBX0 95-180 P111T) above, with T17P counted along it
Sequence of PROP1 (Homo sapiens, UniProt O75360 56-141) (O75360 56-141): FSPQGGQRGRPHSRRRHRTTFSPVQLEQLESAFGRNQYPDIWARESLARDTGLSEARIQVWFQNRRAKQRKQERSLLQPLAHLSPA

GAAAGGCC
binding signal (HESX1 [1]): 6.41 upbm affinity estimate (log intensity, higher = more binding, comparable within an allelic series) | binding signal (HESX1 [2]): 6.39 upbm affinity estimate (log intensity, higher = more binding, comparable within an allelic series) | binding signal (PROP1 [3]): 6.76 upbm affinity estimate (log intensity, higher = more binding, comparable within an allelic series) | binding signal (HESX1 [4]): 6.49 upbm affinity estimate (log intensity, higher = more binding, comparable within an allelic series) | binding signal (PROP1 [5]): 6.79 upbm affinity estimate (log intensity, higher = more binding, comparable within an allelic series) | binding signal (HESX1 [6]): 6.47 upbm affinity estimate (log intensity, higher = more binding, comparable within an allelic series) | binding signal (PROP1 [7]): 6.75 upbm affinity estimate (log intensity, higher = more binding, comparable within an allelic series) | binding signal (HESX1 [8]): 6.63 upbm affinity estimate (log intensity, higher = more binding, comparable within an allelic series)

CTGCCAGC
binding signal (HESX1 [1]): 6.31 upbm affinity estimate (log intensity, higher = more binding, comparable within an allelic series) | binding signal (HESX1 [2]): 6.34 upbm affinity estimate (log intensity, higher = more binding, comparable within an allelic series) | binding signal (NKX2-6 [9]): 9.39 upbm affinity estimate (log intensity, higher = more binding, comparable within an allelic series) | binding signal (PITX2): 8.09 upbm affinity estimate (log intensity, higher = more binding, comparable within an allelic series) | binding signal (HESX1 [4]): 6.43 upbm affinity estimate (log intensity, higher = more binding, comparable within an allelic series) | binding signal (HESX1 [6]): 6.51 upbm affinity estimate (log intensity, higher = more binding, comparable within an allelic series) | binding signal (NKX2-6 [10]): 9.37 upbm affinity estimate (log intensity, higher = more binding, comparable within an allelic series) | binding signal (HESX1 [8]): 6.4 upbm affinity estimate (log intensity, higher = more binding, comparable within an allelic series)

GCGTGGCC
binding signal (HESX1 [1]): 6.46 upbm affinity estimate (log intensity, higher = more binding, comparable within an allelic series) | binding signal (HESX1 [2]): 6.31 upbm affinity estimate (log intensity, higher = more binding, comparable within an allelic series) | binding signal (HESX1 [4]): 6.39 upbm affinity estimate (log intensity, higher = more binding, comparable within an allelic series) | binding signal (VAX1 [11]): 7.21 upbm affinity estimate (log intensity, higher = more binding, comparable within an allelic series) | binding signal (HESX1 [6]): 6.37 upbm affinity estimate (log intensity, higher = more binding, comparable within an allelic series) | binding signal (HESX1 [8]): 6.39 upbm affinity estimate (log intensity, higher = more binding, comparable within an allelic series) | binding signal (VAX1 [12]): 7.36 upbm affinity estimate (log intensity, higher = more binding, comparable within an allelic series) | binding signal (VAX1 [13]): 6.97 upbm affinity estimate (log intensity, higher = more binding, comparable within an allelic series)

AGGTGGCC
binding signal (HESX1 [1]): 6.42 upbm affinity estimate (log intensity, higher = more binding, comparable within an allelic series) | binding signal (HESX1 [2]): 6.42 upbm affinity estimate (log intensity, higher = more binding, comparable within an allelic series) | binding signal (HESX1 [4]): 6.5 upbm affinity estimate (log intensity, higher = more binding, comparable within an allelic series) | binding signal (HESX1 [6]): 6.47 upbm affinity estimate (log intensity, higher = more binding, comparable within an allelic series) | binding signal (HESX1 [8]): 6.46 upbm affinity estimate (log intensity, higher = more binding, comparable within an allelic series)

ATTAGCGA
binding signal (HESX1 [1]): 9.89 upbm affinity estimate (log intensity, higher = more binding, comparable within an allelic series) | binding signal (HESX1 [2]): 10.1 upbm affinity estimate (log intensity, higher = more binding, comparable within an allelic series) | binding signal (PROP1 [3]): 10.2 upbm affinity estimate (log intensity, higher = more binding, comparable within an allelic series) | binding signal (PROP1 [5]): 9.94 upbm affinity estimate (log intensity, higher = more binding, comparable within an allelic series) | binding signal (HESX1 [6]): 8.88 upbm affinity estimate (log intensity, higher = more binding, comparable within an allelic series) | binding signal (PROP1 [7]): 7.4 upbm affinity estimate (log intensity, higher = more binding, comparable within an allelic series)

AGTAATTG
binding signal (HESX1 [1]): 11.8 upbm affinity estimate (log intensity, higher = more binding, comparable within an allelic series) | binding signal (HESX1 [2]): 12 upbm affinity estimate (log intensity, higher = more binding, comparable within an allelic series) | binding signal (MSX2 [14]): 12.5 upbm affinity estimate (log intensity, higher = more binding, comparable within an allelic series) | binding signal (ALX1 [15]): 11.4 upbm affinity estimate (log intensity, higher = more binding, comparable within an allelic series) | binding signal (ALX1 [16]): 10.9 upbm affinity estimate (log intensity, higher = more binding, comparable within an allelic series) | binding signal (MSX2 [17]): 13.7 upbm affinity estimate (log intensity, higher = more binding, comparable within an allelic series) | binding signal (HESX1 [4]): 8.47 upbm affinity estimate (log intensity, higher = more binding, comparable within an allelic series) | binding signal (PROP1 [5]): 11 upbm affinity estimate (log intensity, higher = more binding, comparable within an allelic series) | binding signal (HESX1 [6]): 10.3 upbm affinity estimate (log intensity, higher = more binding, comparable within an allelic series) | binding signal (MSX2 [18]): 13.4 upbm affinity estimate (log intensity, higher = more binding, comparable within an allelic series) | binding signal (HESX1 [8]): 7.48 upbm affinity estimate (log intensity, higher = more binding, comparable within an allelic series) | binding signal (ALX1 [19]): 12 upbm affinity estimate (log intensity, higher = more binding, comparable within an allelic series)

ATTGATTC
binding signal (HESX1 [1]): 7.97 upbm affinity estimate (log intensity, higher = more binding, comparable within an allelic series) | binding signal (HESX1 [2]): 8.12 upbm affinity estimate (log intensity, higher = more binding, comparable within an allelic series) | binding signal (HESX1 [4]): 7.41 upbm affinity estimate (log intensity, higher = more binding, comparable within an allelic series) | binding signal (HESX1 [6]): 7.74 upbm affinity estimate (log intensity, higher = more binding, comparable within an allelic series)

CTGGGCTC
binding signal (HESX1 [1]): 6.43 upbm affinity estimate (log intensity, higher = more binding, comparable within an allelic series) | binding signal (HESX1 [2]): 6.41 upbm affinity estimate (log intensity, higher = more binding, comparable within an allelic series) | binding signal (ALX1 [15]): 6.37 upbm affinity estimate (log intensity, higher = more binding, comparable within an allelic series) | binding signal (ALX1 [16]): 6.38 upbm affinity estimate (log intensity, higher = more binding, comparable within an allelic series) | binding signal (HESX1 [4]): 6.43 upbm affinity estimate (log intensity, higher = more binding, comparable within an allelic series) | binding signal (HESX1 [6]): 6.51 upbm affinity estimate (log intensity, higher = more binding, comparable within an allelic series) | binding signal (HESX1 [8]): 6.39 upbm affinity estimate (log intensity, higher = more binding, comparable within an allelic series) | binding signal (ALX1 [19]): 6.38 upbm affinity estimate (log intensity, higher = more binding, comparable within an allelic series)

Reference: publication PMC11006913
